# Records with an inconclusive call do not appear. Entries that show only a call come without a potency. Unmarked numbers belong to inactive results. Calls of active or inactive are those of the source. Unless noted, calls come from the whole dose curve; as a rule, active = well fitted curve in the direction sought with a large enough effect; inconclusive = small, poorly fitted or top-dose-only effect, or another doubt; inactive = no such curve, though single readings can be large; an effect the other way counts as inactive or inconclusive.
# How the values were obtained:
# [1] = qHTS for Inhibitors of Plasmodium falciparum (7G8) proliferation (AID 504316); note: nearly all actives have a fitted effect of over 65% in size; note: potency is the fitted concentration of half-maximal effect; for activity change, negative = inhibition: series mostly up to about 6.7 µM
# Method in brief: (§1)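 Erythrocytes infected with P. falciparum line (0.3% parasitemia, 2.5% hematocrit final) incubated with compounds 72 h at 37 °C, 5% CO2; SYBR Green lysis buffer added, fluorescence read next day. Normalized to 0.29 uM artemisinin and DMSO.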
# [2] = qHTS for Inhibitors of Plasmodium falciparum (CP250) proliferation (AID 504320); note: potency is the fitted concentration of half-maximal effect
# Method in brief: as §1
# [3] = molecular target: Atrial natriuretic peptide receptor 1 (Homo sapiens) (UniProt P16066); test: Natriuretic polypeptide receptor (hNpr1) antagonism - Pilot CMLD screen (AID 1347052; calls by dose curve;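 note: cGMP level read as GloSensor luciferase luminescence after agonist stimulation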; note: potency is the fitted concentration of half-maximal effect;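 for activity change, negative = inhibition: HEK293 cells with hNpr1 stimulated by hNppA peptide at 0.1 nM; series mostly up to about 9.2 µM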)
# Chain of Atrial natriuretic peptide receptor 1 (Homo sapiens) (P16066 whole entry, looked up): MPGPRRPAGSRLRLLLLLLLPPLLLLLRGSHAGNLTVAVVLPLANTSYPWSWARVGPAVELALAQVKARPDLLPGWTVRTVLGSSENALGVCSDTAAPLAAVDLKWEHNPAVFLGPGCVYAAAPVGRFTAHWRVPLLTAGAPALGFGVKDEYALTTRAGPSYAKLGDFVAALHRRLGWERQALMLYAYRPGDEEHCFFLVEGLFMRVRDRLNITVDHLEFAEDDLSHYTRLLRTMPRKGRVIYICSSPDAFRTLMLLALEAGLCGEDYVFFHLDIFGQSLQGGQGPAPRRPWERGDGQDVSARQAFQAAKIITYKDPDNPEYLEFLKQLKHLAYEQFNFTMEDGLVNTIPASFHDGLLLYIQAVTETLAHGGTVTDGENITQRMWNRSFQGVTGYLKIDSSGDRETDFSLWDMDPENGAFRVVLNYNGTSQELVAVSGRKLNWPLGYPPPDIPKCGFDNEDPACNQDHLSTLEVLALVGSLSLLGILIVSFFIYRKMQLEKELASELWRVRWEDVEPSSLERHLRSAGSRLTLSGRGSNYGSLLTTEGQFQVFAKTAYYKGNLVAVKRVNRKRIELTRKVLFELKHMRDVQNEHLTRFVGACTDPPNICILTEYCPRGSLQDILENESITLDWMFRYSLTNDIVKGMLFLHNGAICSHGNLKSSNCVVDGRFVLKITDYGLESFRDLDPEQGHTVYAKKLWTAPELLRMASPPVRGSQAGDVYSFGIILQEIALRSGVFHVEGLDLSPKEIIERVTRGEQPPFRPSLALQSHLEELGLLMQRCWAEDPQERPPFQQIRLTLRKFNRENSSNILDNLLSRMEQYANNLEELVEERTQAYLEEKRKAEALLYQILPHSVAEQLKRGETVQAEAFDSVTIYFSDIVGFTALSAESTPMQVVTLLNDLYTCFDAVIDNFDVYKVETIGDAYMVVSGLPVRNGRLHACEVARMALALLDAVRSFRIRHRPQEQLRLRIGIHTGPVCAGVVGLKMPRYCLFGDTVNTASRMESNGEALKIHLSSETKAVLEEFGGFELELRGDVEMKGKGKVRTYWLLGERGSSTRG
# [4] = qHTS for Inhibitors of Plasmodium falciparum (HB3) proliferation (AID 504318); note: nearly all actives have a fitted effect of over 60% in size; note: potency is the fitted concentration of half-maximal effect
# Method in brief: as §1
# [5] = molecular target: Cytochrome P450 2C9 (Homo sapiens) (UniProt P11712); test: qHTS Assay for Inhibitors and Substrates of Cytochrome P450 2C9 (AID 883); note: nearly all actives have a fitted effect of over 60% in size
# Chain of Cytochrome P450 2C9 (Homo sapiens) (P11712 whole entry, looked up): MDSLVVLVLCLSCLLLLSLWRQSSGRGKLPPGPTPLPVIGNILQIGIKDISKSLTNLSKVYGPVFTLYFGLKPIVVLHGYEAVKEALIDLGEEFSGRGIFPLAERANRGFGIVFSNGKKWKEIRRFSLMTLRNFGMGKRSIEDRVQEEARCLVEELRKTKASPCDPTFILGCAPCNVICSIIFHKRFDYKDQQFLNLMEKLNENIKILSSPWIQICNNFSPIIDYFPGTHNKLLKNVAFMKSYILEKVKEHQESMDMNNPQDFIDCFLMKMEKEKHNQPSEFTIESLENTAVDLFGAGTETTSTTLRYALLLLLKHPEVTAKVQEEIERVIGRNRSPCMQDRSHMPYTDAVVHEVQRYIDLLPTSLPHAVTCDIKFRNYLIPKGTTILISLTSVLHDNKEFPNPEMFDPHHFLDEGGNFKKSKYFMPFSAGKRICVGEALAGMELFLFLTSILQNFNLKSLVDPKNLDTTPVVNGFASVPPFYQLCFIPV
# Method in brief: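 Signal: luciferase luminescence reporting luciferin produced by CYP2C9. Conditions: 10nM enzyme, Luciferin-H 100uM at KM, 25mM KPO4, 37C, 60 min NADPH-driven reaction. Reference: 57uM sulphaphenazole as 100% inhibition.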
# [6] = molecular target: Cytochrome P450 3A4 (Homo sapiens) (UniProt P08684); test: qHTS Assay for Inhibitors and Substrates of Cytochrome P450 3A4 (AID 884); note: series mostly up to about 57 µM; nearly all actives have a fitted effect of over 50% in size
# Chain of Cytochrome P450 3A4 (Homo sapiens) (P08684 whole entry, looked up): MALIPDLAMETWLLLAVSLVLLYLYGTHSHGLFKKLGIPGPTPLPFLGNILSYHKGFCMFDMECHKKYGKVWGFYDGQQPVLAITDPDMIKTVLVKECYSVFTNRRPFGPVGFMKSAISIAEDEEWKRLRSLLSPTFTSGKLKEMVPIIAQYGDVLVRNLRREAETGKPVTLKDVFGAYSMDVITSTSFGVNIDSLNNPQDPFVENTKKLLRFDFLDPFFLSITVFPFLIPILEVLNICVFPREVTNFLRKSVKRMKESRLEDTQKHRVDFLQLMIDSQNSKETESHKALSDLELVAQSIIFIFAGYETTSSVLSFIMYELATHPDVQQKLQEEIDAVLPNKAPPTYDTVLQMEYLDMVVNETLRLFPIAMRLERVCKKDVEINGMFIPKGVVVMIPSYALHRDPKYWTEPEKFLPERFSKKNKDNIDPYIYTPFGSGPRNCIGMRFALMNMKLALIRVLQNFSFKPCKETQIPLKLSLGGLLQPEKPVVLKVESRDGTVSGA
# Method in brief: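 20 nM human CYP3A4 with 25 uM Luciferin-PPXE (at KM) in 200 mM KPO4, preincubated 10 min with compound; NADPH regeneration started a 60 min RT reaction. Luciferin detected by luminescence, normalized to 57 uM ketoconazole as full inhibition.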
# [7] = molecular target: Cytochrome P450 2C19 (Homo sapiens) (UniProt P33261); test: qHTS Assay for Inhibitors and Substrates of Cytochrome P450 2C19 (AID 899); note: nearly all actives have a fitted effect of over 60% in size
# Chain of Cytochrome P450 2C19 (Homo sapiens) (P33261 whole entry, looked up): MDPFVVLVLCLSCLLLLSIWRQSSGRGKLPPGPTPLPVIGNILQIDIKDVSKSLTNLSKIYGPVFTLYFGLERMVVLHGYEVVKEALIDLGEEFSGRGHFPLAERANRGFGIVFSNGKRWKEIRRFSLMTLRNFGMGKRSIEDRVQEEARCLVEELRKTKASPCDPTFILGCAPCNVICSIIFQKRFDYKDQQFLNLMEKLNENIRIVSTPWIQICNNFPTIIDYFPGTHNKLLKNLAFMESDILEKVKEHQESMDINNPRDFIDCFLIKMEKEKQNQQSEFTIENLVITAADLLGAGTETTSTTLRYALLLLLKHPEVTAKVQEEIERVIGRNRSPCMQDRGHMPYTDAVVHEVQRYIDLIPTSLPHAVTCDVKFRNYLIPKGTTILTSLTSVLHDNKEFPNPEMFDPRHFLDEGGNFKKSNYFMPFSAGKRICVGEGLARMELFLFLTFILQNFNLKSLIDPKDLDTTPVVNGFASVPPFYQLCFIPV
# Method in brief: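 Signal comes from luciferase acting on luciferin released by CYP2C19-mediated hydroxylation of Luciferin-H EGE, 10uM (KM). Assay mix: 5nM enzyme, 50mM KPO4; 60 min at 37C with NADPH regeneration. Data normalized against 57uM ketoconazole.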
compound,measurement,setting,value
CCCCn1c(C)cc2c(c1=O)[C@H]1O[C@](CCCC)(Cc3cc(C#N)ccc31)O2,Potency,[1],1.9 µM (active)
same,Potency,[2],inactive
same,Potency,[3],inactive
C=C[C@@H](C)[C@](C)(O)c1ccccc1,Potency,[1],1.51 µM (active)
same,Potency,[2],inactive
same,Potency,[3],inactive
COc1ccc(-c2nc3c(c4c2C[C@H](c2ccccc2)OC4)CN(C(=O)N[C@@H](C)C(=O)OC(C)C)CC3)c(C)c1,Potency,[1],1.51 µM (active)
same,Potency,[4],1.65 µM (active)
same,Potency,[2],inactive
same,Potency,[3],inactive
Brc1ccc2c(c1)c1cc(Br)ccc1n2CC1CO1 (stereo unspecified),Potency,[1],1.69 µM (active)
same,Potency,[2],inactive
same,Potency,[3],inactive
COC(=O)C12C[C@@H](C)C3C(C)C(c4ccccc4C31)N2C(=O)C(F)(F)F (stereo partly specified),Potency,[1],inactive
same,Potency,[2],inactive
same,Potency,[3],inactive
CCOC(=O)C(C)=NNC(C)=O,Potency,[1],inactive
same,Potency,[2],inactive
same,Potency,[3],inactive
Cc1ccccc1Nc1oc(-c2ccccc2)nc1C(C)(C)C,Potency,[4],1.69 µM (active)
same,Potency,[3],inactive
CC(Nc1oc(-c2ccccc2)nc1-c1cccc2ccccc12)c1ccccc1 (stereo unspecified),Potency,[4],inactive
same,Potency,[2],inactive
same,Potency,[3],inactive
COC(=O)C1=C(C)N(Cc2ccccc2)C(=NCCc2cccnc2)NC1c1ccccc1 (stereo unspecified),Potency,[4],inactive
same,Potency,[3],inactive
CCN1C(=NCc2ccccc2)NC(c2cccc(C(F)(F)F)c2)C(C(=O)OC)=C1C (stereo unspecified),Potency,[4],inactive
same,Potency,[2],inactive
same,Potency,[3],inactive
COC(=O)c1ccc(CN2C(=O)[C@@]3(CC(C)=CC[C@@H](COc4ccccc4)O3)c3c(Br)cccc32)cc1,Potency,[4],1.51 µM (active)
same,Potency,[3],inactive
CC1=CC[C@@H](COc2ccccc2)O[C@@]2(C1)C(=O)N(Cc1ccccc1C(F)(F)F)c1cccc(Br)c12,Potency,[4],1.69 µM (active)
same,Potency,[3],inactive
COC(=O)C1=C(C(=O)OC)[C@@H]2N(C)c3ccccc3[C@@]23C[C@@H](C(=O)OC)N(C(=O)NC2CCCC2)C3=N1,Potency,[4],inactive
same,Potency,[2],inactive
same,Potency,[3],inactive
COc1ccc([C@]23Cc4ccccc4[C@H](O2)C2=C(CCCC2=O)O3)cc1,Potency,[2],inactive
same,Potency,[3],inactive
C#CCN1C(=O)[C@]2(O[C@H](COc3ccccc3)CC3=C2CCC3)c2ccccc21,Potency,[2],inactive
same,Potency,[3],inactive
COC(=O)CC1c2ccccc2C=C(C=Cc2ccc3c(c2)OCO3)N1C(=O)OC (stereo unspecified),Potency,[4],1.69 µM (active)
same,Potency,[3],inactive
CC(C)(C)OC(=O)C1=NOC2(C=CC(=O)C=C2)C1,"activity change, negative = inhibition",[5],-5.68% [at 11.4 µM]
same,"activity change, negative = inhibition",[6],-24.2% [at 11.4 µM]
same,"activity, negative = inhibition",[7],0.0773% [at 11.4 µM]
same,Potency,[4],inactive
same,Potency,[2],inactive
same,Potency,[3],0.376 µM (active)
C[C@@H]1CC[C@H]2C(=O)N(Cc3ccc(Cl)cc3)C[C@@H](O)CN2[C@@H]1c1ccc(Br)cc1,Potency,[4],inactive
same,Potency,[2],inactive
same,Potency,[3],inactive
COC(=O)C1=C(C(=O)OC)[C@@H]2N(C)c3ccccc3[C@@]23CCC(=O)N(Cc2ccc4c(c2)OCO4)C3=N1,Potency,[2],inactive
same,Potency,[3],inactive
C[C@]12C[C@@](C)(C=C1C=Cc1ccc(F)cc1)C(=O)C[C@H]2c1ccc(F)cc1,Potency,[4],1.69 µM (active)
same,Potency,[3],inactive
CCN1C(=NCCc2ccccn2)NC(c2cccs2)C(C(=O)OC)=C1C (stereo unspecified),Potency,[4],inactive
same,Potency,[2],inactive
same,Potency,[3],inactive
c1ccc(CNc2oc(-c3ccccc3)nc2-c2cccc3ccccc23)cc1,Potency,[4],3.29 µM (active)
same,Potency,[3],inactive
C#CCN1C(=O)[C@]2(O[C@H](COc3ccccc3)CC3=CCCC32)c2c(Br)cccc21 (stereo partly specified),Potency,[4],inactive
same,Potency,[3],inactive
FC(F)(F)c1cc(NC(=S)Nc2ccc3ccccc3c2)cc(C(F)(F)F)c1,Potency,[4],2.13 µM (active)
same,Potency,[3],inactive
COC1=C[C@H](C(=O)NC2CCN(Cc3ccccc3)CC2)C(C)C(c2ccccc2)CC1=O (stereo partly specified),Potency,[2],inactive
same,Potency,[3],inactive
O=C1N(Cc2ccc(F)cc2)c2ccccc2[C@@]12O[C@H](COc1ccccc1)CC1CCCC12 (stereo partly specified),Potency,[4],inactive
same,Potency,[2],inactive
same,Potency,[3],inactive
N#Cc1ccc2c(c1)C[C@]1(CCCCN3C(=O)c4ccccc4C3=O)Oc3cc(-c4ccccc4)oc(=O)c3[C@H]2O1,Potency,[4],inactive
same,Potency,[2],inactive
same,Potency,[3],inactive
CCN1C(=NCCc2c[nH]c3ccccc23)NC(c2cccc(F)c2)C(C(=O)OC)=C1C (stereo unspecified),Potency,[4],inactive
same,Potency,[2],inactive
same,Potency,[3],inactive
CCN1C(=NCc2ccc3c(c2)OCO3)NC(c2ccccc2)C(C(=O)OC)=C1C (stereo unspecified),Potency,[4],inactive
same,Potency,[3],inactive
O=c1oc2ccccc2c2c1[C@H]1O[C@](c3ccsc3)(Cc3ccccc31)O2,Potency,[4],inactive
same,Potency,[2],inactive
same,Potency,[3],inactive
CC1=CC[C@@H](COc2ccccc2)O[C@@]2(C1)C(=O)Nc1ccccc12,Potency,[4],inactive
same,Potency,[3],inactive
COC(=O)C1=C(C)N(CC2CC2)C(N(C)Cc2ccc(OC)cc2)=NC1c1ccccc1 (stereo unspecified),Potency,[4],inactive
same,Potency,[3],inactive
CC1=C[C@]2(O[C@H](COc3ccccc3)C1)C(=O)N(C)c1ccccc12,Potency,[4],inactive
same,Potency,[2],inactive
same,outcome,[3],inactive
C[C@H]1CC[C@H]2C(=O)O[C@H](COc3ccc(C(C)(C)C)cc3)CN2[C@H]1c1ccc(Br)cc1,Potency,[4],3.29 µM (active)
same,Potency,[3],inactive
C=CCN=C1N[C@H](c2ccc(Br)cc2)C(C(=O)OC)=C(C)N1Cc1ccccc1,Potency,[4],inactive
same,Potency,[3],inactive
C[C@@H]1CC[C@H]2C(=O)O[C@@H](COc3ccc(C(C)(C)C)cc3)CN2[C@@H]1c1ccc(Br)cc1,Potency,[4],1.69 µM (active)
same,Potency,[2],1.51 µM (active)
same,Potency,[3],inactive
N#Cc1ccc2c(c1)C[C@]1(c3ccsc3)Oc3c(c(=O)oc4ccc(F)cc34)[C@@H]2O1,Potency,[2],inactive
same,Potency,[3],inactive

# Source: PubChem BioAssay (NCATS)
